Data from PubChem BioAssay AID720509 (The Scripps Research Institute Molecular Screening Center, 2013).
The campaign covered roughly 370,000 compounds. About 760 (0.21%) were called active. The entries come from a sample that favours actives as a whole. Values without a mark were called inactive.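 The calls were made as follows: active = inhibition above a per-campaign cutoff: mean of compounds within control limits plus 3 SD (cut at about 15% in these data); inactive = the rest.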

Target: Fibrinogen beta chain (Homo sapiens) (UniProt P02675)
Assay: small molecules displacing Tn6 from DD(E) complex – biochemical, fluorescence polarization, human fibrin, Tn6 probe, primary screen (AID 720509);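 also: 0% = median of all compound wells on the plate and 100% = blocking peptide control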
Settings: Fibrin DD(E) TRITC-Tn6 fluorescence polarization displacement; at 8.3 µM; active compounds read high

Sequence of Fibrinogen beta chain (Homo sapiens) (P02675 whole entry, looked up): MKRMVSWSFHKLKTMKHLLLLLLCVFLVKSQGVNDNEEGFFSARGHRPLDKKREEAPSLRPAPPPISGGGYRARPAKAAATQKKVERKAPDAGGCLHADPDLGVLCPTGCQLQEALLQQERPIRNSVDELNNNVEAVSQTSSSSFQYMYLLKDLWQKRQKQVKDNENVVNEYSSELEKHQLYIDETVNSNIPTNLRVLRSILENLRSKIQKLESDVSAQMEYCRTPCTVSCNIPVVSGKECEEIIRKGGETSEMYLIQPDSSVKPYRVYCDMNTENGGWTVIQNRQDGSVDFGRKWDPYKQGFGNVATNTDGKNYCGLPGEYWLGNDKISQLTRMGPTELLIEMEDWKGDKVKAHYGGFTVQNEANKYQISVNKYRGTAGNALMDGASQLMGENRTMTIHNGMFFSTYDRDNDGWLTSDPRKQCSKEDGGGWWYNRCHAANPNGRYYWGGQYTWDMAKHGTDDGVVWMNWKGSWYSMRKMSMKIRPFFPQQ

Row | SMILES | inhibition
1 | CCC1C(=O)NCCN1C(=O)c1ccc2nc(Cc3ccc(OC)cc3)oc2c1 (stereo not given) | 15.8% (active)
2 | O=S(=O)(Nc1ccc(-n2cnnn2)cc1)c1ccc(Cl)cc1 | -1.46%
3 | CN1CCN(S(=O)(=O)c2ccc(Nc3ccc(F)cc3)nc2)CC1 | -3.71%
4 | C[C@@H]1ON(C)[C@H]2C[C@H]3c4cc(N5CCN(C)CC5)ccc4CCN3C(=O)[C@@H]12 | -3.94%
5 | O=C(Nc1nsc(-c2ccccc2)n1)c1ccncc1 | 1.55%
6 | COCCN(Cc1nc(-c2ccc(C(F)(F)F)cc2)no1)C(C)C | -5.72%
7 | Cc1ccc(-c2nc(C)sc2CC(=O)O)cc1 | 16.2% (active)
8 | Cc1c(C(=O)N(C)CCc2cnn(C)c2)oc2c(F)cccc12 | 3.62%
9 | CCOC(=O)C(C)Oc1cccc2c(=O)n(CC(=O)N3CCc4ccccc43)ccc12 (stereo not given) | -1.79%
10 | CC(C)CSc1nnc(-c2cccnc2)n1Cc1ccccc1 | -2.2%
11 | Cc1ccc(CNC(=O)Cc2cn(C)c3ccccc23)cc1 | -3.12%
12 | O=S(=O)(NCC1CN(S(=O)(=O)c2ccc3c(c2)OCCO3)C1)c1c(F)cccc1F | 0.97%
13 | COc1ccc(C(=O)OCc2cc(=O)n3ccsc3n2)cc1F | -0.34%
14 | Cc1ccc(C(=O)NC2CCN(C(=O)Nc3ccccc3Cl)CC2)cc1 | 0.49%
15 | COc1ccc(CC(=O)Nc2c3c(nn2-c2cccc(Cl)c2)CS(=O)C3)cc1 (stereo not given) | -10.3%
16 | CC(C)NC(=O)c1ccccc1S(=O)c1ccccc1C#N (stereo not given) | -6.4%
17 | COc1cccc(NC(=O)C2(C)CCN2Cc2ccccc2Cl)c1 (stereo not given) | 0.5%
18 | CCOCCCNC(=O)c1c[nH]c2cc(C)ccc2c1=O | -0.35%
19 | O=c1[nH]n(-c2ccc([N+](=O)[O-])cc2)c(=O)c2ccccc12 | 27.3% (active)
20 | CCOC(=O)N1CCN(S(=O)(=O)c2ccc(-n3cnnn3)cc2)CC1 | 7.12%
21 | CN(Cc1ccccc1)C(=O)CCC1CCN(C(=O)c2ccco2)CC1 | -1.06%
22 | O=C(NCC(F)(F)F)c1ccc(S(=O)(=O)NCCc2ccc3c(c2)OCCO3)cc1 | 0.28%
23 | O=C(c1ccc(F)cc1)c1cn(Cc2ccc(F)cc2)c2cc3c(cc2c1=O)OCCO3 | -1.55%
24 | Cc1ccc(S(=O)(=O)NC2(C(F)(F)F)NC(=O)N(CCc3ccccc3)C2=O)cc1 (stereo not given) | 1.91%
25 | CCOC(=O)N1CCN(Cc2nc(N)nc(Nc3ccc(C)cc3)n2)CC1 | 17% (active)
